# mHTT-CaM PPI inh = mutant huntingtin-calmodulin interaction inhibitors – biochemical, AlphaScreen, primary screen. inhibition, % at 15 µM. P42858. AlphaScreen His-mHTT/GST-CaM binding, luminescence. 190,000 compounds, 3.6% hits;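 further: 0% = both proteins with DMSO and 100% = one protein alone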
# Target sequence (P42858 whole entry, looked up, stated change not applied): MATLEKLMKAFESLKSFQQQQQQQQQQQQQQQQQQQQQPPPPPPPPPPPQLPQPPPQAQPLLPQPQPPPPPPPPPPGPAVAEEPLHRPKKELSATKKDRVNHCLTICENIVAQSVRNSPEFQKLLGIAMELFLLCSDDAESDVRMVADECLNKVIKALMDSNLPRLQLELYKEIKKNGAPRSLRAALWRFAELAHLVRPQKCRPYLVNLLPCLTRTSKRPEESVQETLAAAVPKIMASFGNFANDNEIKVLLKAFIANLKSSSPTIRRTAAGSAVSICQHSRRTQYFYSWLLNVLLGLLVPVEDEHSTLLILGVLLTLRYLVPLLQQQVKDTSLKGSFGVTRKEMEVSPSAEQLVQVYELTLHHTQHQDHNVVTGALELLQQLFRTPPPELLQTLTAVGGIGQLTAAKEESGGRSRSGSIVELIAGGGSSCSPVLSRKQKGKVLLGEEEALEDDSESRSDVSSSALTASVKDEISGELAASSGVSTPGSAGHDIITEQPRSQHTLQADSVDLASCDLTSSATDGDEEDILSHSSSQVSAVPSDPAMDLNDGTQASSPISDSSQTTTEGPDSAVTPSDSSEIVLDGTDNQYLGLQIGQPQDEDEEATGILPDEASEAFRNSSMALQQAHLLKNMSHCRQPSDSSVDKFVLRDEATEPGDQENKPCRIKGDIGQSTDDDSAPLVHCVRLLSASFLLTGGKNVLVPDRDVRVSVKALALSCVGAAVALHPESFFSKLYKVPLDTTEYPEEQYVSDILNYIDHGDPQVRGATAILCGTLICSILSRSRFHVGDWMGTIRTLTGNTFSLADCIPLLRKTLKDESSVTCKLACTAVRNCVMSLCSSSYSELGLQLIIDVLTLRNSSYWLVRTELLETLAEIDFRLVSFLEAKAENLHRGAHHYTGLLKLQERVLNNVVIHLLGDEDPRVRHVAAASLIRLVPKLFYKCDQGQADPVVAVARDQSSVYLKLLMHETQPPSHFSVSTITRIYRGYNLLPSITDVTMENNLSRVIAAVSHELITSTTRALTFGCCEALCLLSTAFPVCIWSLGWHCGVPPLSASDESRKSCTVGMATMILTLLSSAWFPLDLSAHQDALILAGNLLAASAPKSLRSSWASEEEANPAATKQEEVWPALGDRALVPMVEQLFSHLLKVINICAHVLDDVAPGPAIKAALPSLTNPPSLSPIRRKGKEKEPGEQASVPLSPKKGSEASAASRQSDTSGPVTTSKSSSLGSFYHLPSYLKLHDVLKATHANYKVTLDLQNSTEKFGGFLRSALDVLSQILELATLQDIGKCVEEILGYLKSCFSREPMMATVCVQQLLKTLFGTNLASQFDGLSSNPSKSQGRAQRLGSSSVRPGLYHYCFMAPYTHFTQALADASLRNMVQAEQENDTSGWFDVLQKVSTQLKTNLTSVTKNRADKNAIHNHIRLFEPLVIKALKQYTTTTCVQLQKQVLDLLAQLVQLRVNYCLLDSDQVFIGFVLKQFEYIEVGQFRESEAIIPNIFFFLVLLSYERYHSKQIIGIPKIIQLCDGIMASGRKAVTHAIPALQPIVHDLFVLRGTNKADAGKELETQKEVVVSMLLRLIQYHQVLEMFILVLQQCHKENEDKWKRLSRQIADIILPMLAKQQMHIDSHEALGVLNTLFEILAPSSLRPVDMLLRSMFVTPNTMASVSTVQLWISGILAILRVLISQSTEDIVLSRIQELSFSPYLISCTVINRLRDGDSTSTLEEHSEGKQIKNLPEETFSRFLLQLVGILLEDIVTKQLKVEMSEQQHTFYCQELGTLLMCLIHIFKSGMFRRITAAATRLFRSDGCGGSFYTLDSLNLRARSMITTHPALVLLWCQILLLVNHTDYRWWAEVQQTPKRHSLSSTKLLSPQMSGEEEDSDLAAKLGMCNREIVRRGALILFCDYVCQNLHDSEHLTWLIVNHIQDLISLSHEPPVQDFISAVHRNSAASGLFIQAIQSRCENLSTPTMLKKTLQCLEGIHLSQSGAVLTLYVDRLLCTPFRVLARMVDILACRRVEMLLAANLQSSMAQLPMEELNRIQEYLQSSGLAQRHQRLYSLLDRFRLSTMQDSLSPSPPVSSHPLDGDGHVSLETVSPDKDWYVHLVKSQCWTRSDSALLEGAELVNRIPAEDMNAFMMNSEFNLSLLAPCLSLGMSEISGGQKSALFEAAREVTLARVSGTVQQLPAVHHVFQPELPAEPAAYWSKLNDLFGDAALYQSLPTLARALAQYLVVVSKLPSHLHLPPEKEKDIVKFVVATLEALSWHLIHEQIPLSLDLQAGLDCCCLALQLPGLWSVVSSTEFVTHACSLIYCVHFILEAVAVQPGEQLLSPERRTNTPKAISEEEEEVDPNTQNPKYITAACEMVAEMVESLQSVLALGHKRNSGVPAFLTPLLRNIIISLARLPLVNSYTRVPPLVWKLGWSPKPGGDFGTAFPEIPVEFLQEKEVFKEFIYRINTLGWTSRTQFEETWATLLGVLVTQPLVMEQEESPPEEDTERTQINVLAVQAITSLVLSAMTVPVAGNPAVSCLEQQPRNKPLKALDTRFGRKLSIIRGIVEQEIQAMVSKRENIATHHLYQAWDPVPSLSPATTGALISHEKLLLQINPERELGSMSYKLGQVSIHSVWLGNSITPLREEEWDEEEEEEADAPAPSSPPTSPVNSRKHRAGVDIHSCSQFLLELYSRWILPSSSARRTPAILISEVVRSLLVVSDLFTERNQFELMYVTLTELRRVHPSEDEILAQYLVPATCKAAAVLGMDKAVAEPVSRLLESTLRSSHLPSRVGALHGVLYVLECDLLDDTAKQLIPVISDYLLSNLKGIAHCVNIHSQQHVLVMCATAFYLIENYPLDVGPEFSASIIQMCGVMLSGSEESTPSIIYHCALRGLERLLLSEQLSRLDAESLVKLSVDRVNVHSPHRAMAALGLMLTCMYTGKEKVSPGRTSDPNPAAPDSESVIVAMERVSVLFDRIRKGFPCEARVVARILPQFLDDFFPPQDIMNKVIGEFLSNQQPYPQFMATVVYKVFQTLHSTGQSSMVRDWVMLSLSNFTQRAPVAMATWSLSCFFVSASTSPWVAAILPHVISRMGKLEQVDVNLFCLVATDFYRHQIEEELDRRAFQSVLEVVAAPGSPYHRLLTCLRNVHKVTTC
# Pf apPOL inh = Pf-apPOL inhibitors, biochemical, fluorescence | inhibition, % at 10 µM | 210,000 compounds, 0.25% hits | Plasmodium falciparum apicoplast DNA polymerase (apPOL) | Recombinant Pf-apPOL, molecular beacon fluorescence, 1.5 h
# The depositor's hits bear a star; . = not tested or not shown. The list is not random: actives were taken first. Their share in the collection is about 3.5%. No stated cut-off is given here; in the data, active means inhibition above about 50%; inactive means the rest.
SMILES,mHTT-CaM PPI inh,Pf apPOL inh
CCCCCCN1C[C@@H](n2cc(C3CC3)nn2)[C@H](O)C[C@@H]1c1ccc(Cl)cc1,23,1
CCOc1cc(Nc2ccc(NC(=O)c3ccco3)cc2)nc(C)n1,4,-10
O=C(/C=C/c1cccc([N+](=O)[O-])c1)Nc1ccccn1,2,-4
CN(C)c1ncncc1N1CCC(C(=O)N2CCC(Cc3ccccc3)CC2)CC1,50*,-4
Cc1cccc(OCC(=O)N2CCc3c(c(C(=O)NCc4ccc(F)cc4)nn3C)C2)c1,55*,-8
Cc1ccc(CN2CCC(C(=O)N3CCN(c4ccccc4F)CC3)CC2)cc1,16,-4
CN(C(=O)CSc1nc2ccccc2c(=O)n1-c1ccccc1)c1ccccc1,-1,-1
CCOc1cc(-c2cccs2)cc(=O)c2c(C)oc(C)c12,55*,-5
CSc1ccc(Cc2nnc(NC(=O)c3cc(C)oc3C)o2)cc1,48,-4
c1cncc(C(N2CCOCC2)N2CCOCC2)c1,0,-1
CC1(C)OC(=O)C(=Cc2ccc(-c3cccc(Cl)c3)o2)C(=O)O1,55*,6
Cc1ccc2nc(-c3cc(N=Cc4cccc([N+](=O)[O-])c4)ccc3O)[nH]c2c1,55*,4
O=C(Cc1nc(-c2ccccn2)n[nH]1)Nc1cccc(F)c1,99*,-13
COc1ccc(CCNC(=O)C2CCCN(c3ccc(-c4ccco4)nn3)C2)cc1OC (stereo not drawn),2,-7
COc1ccc(NC(=O)C2CCCN(c3nccnc3Oc3ccccc3)C2)cc1Cl (stereo not drawn),-2,-5
CN(C)C(C)(C)C#CC(O)(c1ccccc1)c1ccccc1,-5,-3
O=c1c(C=Nc2ccc(Cl)c(Cl)c2)c(C(F)(F)F)[nH]n1-c1ccc([N+](=O)[O-])cc1,-3,-1
CC(C)(C)NC(=O)c1csc(-c2ccc(N3CCCC3)nc2)n1,3,-8
CCN(CC)C(=O)CC(c1cc(OC)c(OC)c(OC)c1)c1c(OC)cc(OC)c2ccc(=O)oc12 (stereo not drawn),26,-3
O=C(Nc1ccc2cn[nH]c2c1)c1ccc([N+](=O)[O-])o1,1,9
O=C(CN1CCOCC1)Nc1sc2c(c1C(=O)Nc1ccc(Cl)cc1)CCC2,0,0
O=C(Cc1ccc(Cl)cc1)Nc1ncc([N+](=O)[O-])s1,98*,-6
COc1ccc(NS(C)(=O)=O)c(OC)c1,-5,.
O=C(Cc1cccs1)Nc1ccc(Nc2ccc(-n3cccn3)nn2)cc1,-13,-4
CC(=O)n1c2c(c3ccccc31)OC(N)=C(C#N)C2c1ccsc1 (stereo not drawn),4,-4
SMILES,mHTT-CaM PPI inh,Pf apPOL inh
Cc1nc(C(=O)NCCc2ccc(Cl)cc2)c(C)n1C1CCN(S(C)(=O)=O)CC1,61*,1
Cc1ccnc(NS(=O)(=O)c2ccc(NC(=O)c3ccc(-n4ccnc4)nn3)cc2)n1,-12,5
C=CCNC(=O)c1nnc(N2CCCC2)c2ccccc12,8,-24
CCC(CC)C(=O)N1CCc2c(c(C(=O)NCc3ccc(Cl)cc3)nn2C)C1,71*,-2
COc1ccc(N2CC(c3nnc(NC(=O)c4ccc(C(C)(C)C)cc4)o3)CC2=O)cc1 (stereo not drawn),8,-3
COc1nccnc1N1CCC(NS(=O)(=O)c2cn(C)cn2)C1 (stereo not drawn),3,0
CCOc1cccc(/C=C/c2ccc3cccc(O)c3n2)c1OC,48,1
O=C1c2ccccc2-c2onc3c(N4CCOCC4)cc(N4CCOCC4)c1c23,39,-3
N#CC1=C(N)OC2=C(CC/C2=C\c2cccc(F)c2)C1c1cccc(F)c1 (stereo not drawn),94*,-3
COc1ccc(C(=O)N2CCc3cn(C)c4cccc(c34)C2)c(OC)c1,47,-2
COc1cccc(CC(=O)N2CCc3c(c(C(=O)NCc4ccc(F)cc4)nn3C)C2)c1,69*,-5
COc1ccc(Nc2nc(-c3cccc([N+](=O)[O-])c3)cs2)cc1,84*,2
C=CCn1c(NC(=O)c2ccccc2)nc2ccccc21,54*,1
COc1ccccc1-c1cc(C(=O)N2CCCC2c2cccc(F)c2)no1 (stereo not drawn),-5,0
COc1ccc2c(c1)C(C)(C)C1(C=Cc3cc([N+](=O)[O-])ccc3O1)N2C (stereo not drawn),70*,-2
CCSc1ccccc1C(=O)Nc1ccccc1-c1nc2ccccc2[nH]1,61*,-9
COc1ccc(/C=C2/SC(N3CCN(CCO)CC3)=NC2=O)cc1OC,3,-8
CC(CCC(=O)O)C1CCC2C3CC(O)C4CC(O)CCC4(C)C3CCC12C (stereo not drawn),19,-9
O=C(NCc1ccccn1)C1CC(=O)N(CCc2c[nH]c3ccc(Cl)cc23)C1 (stereo not drawn),92*,-3
COc1cccc(NCc2ccc([N+](=O)[O-])s2)c1,48,-3
Cc1ccnc(N2CCC(C(=O)Nc3ccc(F)cc3)CC2)n1,-5,-1
CCn1c(=O)c(C(=O)NCC2CCCCC2)nc2cccnc21,-2,-1
CN(C)C=Nc1c(C#N)cnn1-c1ncnc2sc(-c3ccccc3)cc12,82*,-2
CCOc1ccc(N(C)C(=O)C2C3CC4OC(=O)C2C4C3)cc1 (stereo not drawn),7,-6
O=[N+]([O-])c1ccccc1OCC(O)CN1CCN(c2cccc(Cl)c2)CC1 (stereo not drawn),23,-13
SMILES,mHTT-CaM PPI inh,Pf apPOL inh
Oc1ccc2ccccc2c1N=Nc1ccccn1,.,-207
Cc1cc(C)nc(NC(=O)C(Cc2ccccc2)N2C(=O)C3CCCCC3C2=O)n1 (stereo not drawn),-2,0
Cc1c(NS(=O)(=O)c2ccc3nc(-c4ccccc4)[nH]c3c2)c(=O)n(-c2ccccc2)n1C,11,-3
COc1ccc(N2CC(c3nnc(NC(=O)Cc4ccccc4C)o3)CC2=O)cc1 (stereo not drawn),49,-3
COc1cccc(C2Oc3ccccc3C3CC(c4cccs4)=NN32)c1O (stereo not drawn),51*,8
COc1cc(CN2COc3ccc4c(c3C2)OC(=Cc2ccccc2)C4=O)cc(OC)c1OC,12,-16
CCCC(=O)NC(c1cccs1)c1ccc2cccnc2c1O (stereo not drawn),100*,-1
Cc1ccc(Cl)cc1N1CCN(CCCNC(=O)C2(n3cccc3)CCCCC2)CC1,86*,-12
Cc1ccc(NC(=O)N2CCC(C(=O)NCc3csc(-c4ccccc4)n3)CC2)cc1C,-1,-6
Cc1nc2ccccc2n1C(=O)c1ccc(F)cc1,-7,-6
c1ccc(-n2ncc3c(NCCc4cccs4)nnnc32)cc1,-13,-31
C=CCOc1ccccc1/C=C1/C(=O)N(c2ccc(Cl)c(Cl)c2)N=C1C,1,20
CC(C(=O)N1CCC(N2CCc3ccccc32)CC1)c1ccccc1 (stereo not drawn),68*,4
